Shiga toxin inh – A qHTS for Small Molecule Inhibitors of Shiga Toxin; Vero cells, Shiga toxin protein synthesis inhibition reporter; inhibition, % at 38.7 µM; hit rate 9.2% among 290,000; AID 2315, 2010; in the data active = inhibition mostly above about 28%, no sharp cut-off; inactive = mostly below about 43%; note: 0% is about no effect
RE007 growth inh – qHTS Assay for Inhibitors of the HIV-1 protein Vpr; S. pombe RE007 Vpr strain, BacTiter-Glo ATP luminescence, 24 h; hit rate 0.21% among 360,000; Potency, µM (top dose mostly 92.2 µM), without a hit: top-dose activity change, negative = less growth, hits mostly inhibitors; active = well fitted falling curve with a large enough effect; inconclusive = small, poorly fitted or top-dose-only effect; inactive = no such curve, though single readings can be large or run the other way; note: potency is the fitted concentration of half-maximal effect; % is set by controls: 0 for no effect and ±100 for the full control effect; nearly all actives have a fitted effect of over 50% in size
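Fission yeast RE007 carrying one integrated HIV-1 vpr copy, seeded at OD 0.01 in PMG+AL medium with 23 nL pinned compound. Grown 24 h at 30 degrees; viability read by BacTiter-Glo luminescence after 5 min.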
TbPYK inhibitor – qHTS of Trypanosoma Brucei Inhibitors; pyruvate kinase (Trypanosoma brucei), Q57TT1; TbPYK enzyme, Kinase-Glo Plus ATP luminescence, 45 min; Potency, µM (highest dose often 76.8 µM), for the others: at the top dose activity, negative = inhibition, hits mostly inhibitors; hit rate 0.12% among 410,000; note: potency is the fitted concentration of half-maximal effect; % is set by controls: 0 for no effect and ±100 for the full control effect; nearly all actives have a fitted effect of over 50% in size
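Luminescence from Kinase-Glo Plus, added after a 45-minute room-temperature reaction, served as the end-point read-out. The enzyme and substrate were preincubated with compound before ADP (130 uM final) initiated turnover. Concentration-effect curves came from normalized qHTS data.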
CHX counter-1 – Cycloheximide Counterscreen for Small Molecule Inhibitors of Shiga Toxin; cell reporter, cycloheximide protein synthesis inhibition counterscreen; hit rate 12% among 300,000; max response, %; in the data active = max response mostly above about 13%, no sharp cut-off; inactive = mostly below about 14%; note: read at 38.3 µM for the half of the compounds with a filed dose; 0% is about no effect
Giardia FBPA inh – qHTS Assay for Inhibitors of Fructose-1,6-bisphosphate Aldolase from Giardia Lamblia; A8B2U2; purified Giardia FBPA; Potency, µM (titrated, usually from 59.6 µM), for inactives: at the highest dose activity, negative = inhibition, usual class: inhibitors; hit rate 0.71% among 290,000; note: potency is the fitted concentration of half-maximal effect; % is set by controls: 0 for no effect and ±100 for the full control effect; nearly all actives have a fitted effect of over 55% in size
Target sequence (A8B2U2 whole entry, looked up): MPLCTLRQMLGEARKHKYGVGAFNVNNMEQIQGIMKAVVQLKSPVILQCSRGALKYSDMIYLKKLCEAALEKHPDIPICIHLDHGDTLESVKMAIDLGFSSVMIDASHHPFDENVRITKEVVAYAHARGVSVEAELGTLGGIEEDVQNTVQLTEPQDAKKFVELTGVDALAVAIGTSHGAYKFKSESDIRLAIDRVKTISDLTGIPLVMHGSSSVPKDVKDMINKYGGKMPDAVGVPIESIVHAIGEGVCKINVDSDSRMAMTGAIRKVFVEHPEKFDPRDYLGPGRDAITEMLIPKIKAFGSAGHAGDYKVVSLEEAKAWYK
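Giardia FBPA (40 nM reagent) was preincubated 10 min at RT with compound (up to 57.5 uM final), then substrate plus GAPDH/TPI/NAD/arsenate coupling system with diaphorase/resazurin was added; resorufin fluorescence (525/598 nm) was read after 20 min.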
LmPK inhibitor – qHTS Assay for Inhibitors of Leishmania Mexicana Pyruvate Kinase (LmPK); Q27686; purified LmPK, Kinase-Glo ATP luminescence, 1 h; Potency, µM (doses to about 57.5 µM), for the others: at the top dose activity change, negative = inhibition, most hits filed as inhibitors; hit rate 0.37% among 290,000; AID 1721, 2009; note: potency is the fitted concentration of half-maximal effect; % is set by controls: 0 for no effect and ±100 for the full control effect
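Kinase-Glo luminescence read after 1 h RT reaction of 0.1 nM LmPK with 0.5 mM PEP and 0.1 mM ADP. Activity scaled between uninhibited and enzyme-free controls.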
CHX counter-2 – Cycloheximide Counterscreen for Small Molecule Inhibitors of Shiga Toxin (Confirmatory). hit rate 3% among 510. shares compounds with Shiga toxin inh. Potency, µM (top dose mostly 38.3 µM), for the others: top-dose activity (activation), actives largely listed as activators. Cycloheximide counterscreen, protein synthesis reporter, Shiga toxin assay. AID 2318, 2010; calls by dose curve; note: potency is the fitted concentration of half-maximal effect; 0% is about no effect
* = called active by the depositor; u = inconclusive; x = no result shown; [ ] = dose if it differs, or a comment. Shown is part of a subset that was picked to be rich in hits. Unless noted, calls come from the whole dose curve; as a rule, active = well fitted curve in the direction sought with a large enough effect; inconclusive = small, poorly fitted or top-dose-only effect, or another doubt; inactive = no such curve, though single readings can be large; an effect the other way counts as inactive or inconclusive.

SMILES	Shiga toxin inh	RE007 growth inh	TbPYK inhibitor	CHX counter-1	Giardia FBPA inh	LmPK inhibitor	CHX counter-2
Cc1ccc(/C(O)=C2\C(=O)C(=O)N(c3cc(C)on3)C2c2cccc(Br)c2)cc1 (stereo not given)	39*	0%	-7%	2	0%	4%	-3%
COc1ccc(C)cc1NS(=O)(=O)c1ccc2oc(=O)c3ncn(C)c3c2c1	x	x	-14%	x	x	x	x
O=C(Nc1ccc2cn[nH]c2c1)c1c(Cl)cccc1Cl	-11	3%	u	-6	-22%	-2%	x
CC(=O)OC1CC(OC(C)=O)[C@]2(C)C(CC(=O)[C@]3(C)C2CC[C@@]2(C)C(C(=O)O)OC(=O)C4OC423)C1(C)C (stereo not given in full)	x	x	x	x	0%	x	x
O=C(Cc1cccs1)Nc1nc(-c2ccc(F)c(F)c2)cs1	44*	-23%	-22%	11	7%	-6%	4%
COc1ccc(-c2c(C)nn3c(N4CCN(c5cc(Cl)ccc5C)CC4)cc(C)nc23)cc1OC	x	x	0%	x	x	x	x
Clc1cccc(-n2ncc3c(NCCCN4CCOCC4)ncnc32)c1	x	x	-6%	x	x	x	x
COc1ccccc1CN(Cc1cccnc1)S(=O)(=O)c1ccc(-n2cnnn2)c(OC)c1	47*	-6%	-4%	1	-9%	12%	-2%
Cc1noc(/C=C/c2ccco2)c1S(=O)(=O)N1CCC(C(=O)N(C)Cc2ccccc2)CC1	40*	13%	-1%	13	4%	1%	u
CCOc1ncccc1C(=O)Nc1c(C)n(C)n(-c2ccccc2)c1=O	32*	-12%	1%	9	2%	-13%	4%
Cc1nnc(NC(=O)C2COc3ccccc3O2)s1 (stereo not given)	99*	-13%	-1%	15	7%	-27%	u
O=C(COc1ccc2ccccc2c1)NCC1CCCO1 (stereo not given)	39*	-17%	4%	-2	-2%	1%	3%
COc1ccc(CNC(=O)CSc2nc(-c3ccc(OC)c(OC)c3)cc(C(F)(F)F)n2)cc1	x	x	-3%	x	x	x	x
CCN(CCn1cccn1)Cc1nc(-c2ccccc2)no1	34*	7%	-3%	7	-3%	-1%	4%
CCOC(=O)C1CCCN(C(=O)c2ccc3nc(-c4ccccc4)c(-c4ccccc4)nc3c2)C1 (stereo not given)	-7	-1%	-10%	10	x	4%	x
Cc1cccnc1NC(=O)C1CC(=O)N(c2ccc3c(c2)OCCO3)C1 (stereo not given)	x	7%	-2%	x	x	x	x
Cc1ccc(C)c(N2CCN(S(=O)(=O)c3ccc(-c4cnc(C5CC5)o4)cc3)CC2)c1	x	x	-5%	x	x	x	x
CC(C)=CCC/C(C)=C/CC/C(C)=C/CC/C(C)=C/CC1=C(C)C(=O)c2ccccc2C1=O	15	-5%[18.4 µM]	3%	-6	u	-5%	x
COc1ccc(CCC(=O)Nc2ccc(-c3noc(-c4ccc(OC)c(OC)c4)n3)cc2)cc1	14	12%	-7%	11	u	5%	x
CC(C)(C)C1CCC(C(=O)OCC(=O)c2ccc[nH]2)CC1 (stereo not given)	27*	2%	-4%	8	1%	3%	0%
CC(=O)Nc1ccc(Oc2ccc(-c3noc(C)n3)cc2)cc1	82*	24%	-3%	12	13%	-1%	0%
O=S(=O)(c1ccsc1)N1CC=C(c2ccccc2)CC1	35*	0%	0%	2	x	-3%	u
CC(OC(=O)c1ccc2c(=O)n3c(nc2c1)CCC3)C(N)=O (stereo not given)	51*	8%	-6%	11	9%	4%	1%
COC(=O)c1ccc(C(=O)Nc2ccc(F)cc2)cc1	x	-10%	-3%	x	x	x	x
COc1ccc(NC(=O)C2C3C=CC(C3)C2C(=O)O)cc1 (stereo not given)	20	-1%	2%	0	-5%	-2%	x
SMILES	Shiga toxin inh	RE007 growth inh	TbPYK inhibitor	CHX counter-1	Giardia FBPA inh	LmPK inhibitor	CHX counter-2
Cc1ccc2[nH]c(=O)c(CN(CCCN3CCOCC3)C(=O)Nc3ccc(Cl)cc3)cc2c1	48*	6%	-2%	9	4%	0%	0%
CC1CCC2C(=O)OC(COc3ccc(C(C)(C)C)cc3)CN2C1c1ccc(Br)cc1 (stereo not given)	x	x	x	x	0%[12.9 µM]	x	x
Cc1ccc2c(c1)NP(=S)(Oc1ccccc1)N2 (stereo not given)	x	-23%	-12%	x	x	x	x
Cc1csc(NC(=O)c2oc3ccccc3c2C)n1	x	u	0%	x	x	x	x
COCCn1c(C)cc(C(=O)COC(=O)c2cccnc2SC)c1C	x	-10%	-5%	x	x	x	x
CCc1ccc(NC(=O)Cn2c(=O)n(CCCCC(=O)NCc3ccc4c(c3)OCO4)c(=O)c3ccccc32)cc1	x	x	-1%	x	x	x	x
CN1CCc2c(sc3c2C(=O)NC(c2ccc4c(c2)OCO4)N3)C1 (stereo not given)	29*	u	-1%	15	-9%	-2%	4%
N#Cc1ccc(C23CC4(C2)[C@H](CN(Cc2cccnc2)[C@@H]4c2ccccc2)C3c2ccc(C(F)(F)F)cc2)cc1 (stereo not given in full)	x	x	x	x	-2%	x	x
C/C(CCN1CCCCc2nc(C)c(C)cc21)=N\OC[C@@H](C)[C@H](OCc1ccccc1)C(C)C	x	x	x	x	0%[12.9 µM]	x	x
CCCC(=O)NCC1(N(C)C)CCCCC1	x	x	-23%	x	x	x	x
COc1ccccc1/C=C/C(=O)OCc1nc2ccccc2c(=O)[nH]1	45*	-2%	0%	2	-7%	-6%	1%
COc1ccccc1/C=C/C=N/NC(=O)Cc1cccn1C	26	-27%	-11%	-2	-6%	0%	x
Cc1ccc(CSc2nnc(CCCCCNC(=O)OC(C)(C)C)o2)cc1	25*	-18%	-16%	-3	-2%	0%	-1%
Cc1nn(C2CCCCC2)c(N)c1-c1ccccc1	33*	-1%	-16%	-2	-14%	-4%	3%
CCNc1nnc(-c2ccccc2OC)s1	73*	u	4%	-1	-1%	-8%	4%
O=C1ON=C(c2ccccc2)/C1=C/c1ccc(OS(=O)(=O)c2ccccc2)cc1	29*	2%	-24%	8	1%	4%	0%
CC(C)(C)OC(=O)N1CCC(c2c(C(=O)N3CCN(C(=O)c4ccco4)CC3)cnn2-c2ccccc2Cl)CC1	x	x	-5%	x	x	x	x
Cc1cc(NC(=O)CSc2nc3ccsc3c(=O)n2Cc2ccccn2)n[nH]1	65*	7%	-14%	12	3%	-7%	1%
Cc1ccc(NC(=O)c2sc(Cl)nc2-c2ccccc2)cc1C	-22	-24%	5%	-3	2%	9%	x
Cc1cc2oc(C(=O)N(Cc3ccc(N(C)C)cc3)Cc3ccco3)c(C)c2cc1Cl	x	x	-6%	x	x	x	x
CC(C)Cc1nc2oc3c(NCC4CCCO4)ncnc3c2c2c1CCC2 (stereo not given)	58*	2%	3%	-4	-6%	5%	-4%
